# Data from PubChem BioAssay (EPA / NIEHS).
# Activity calls are given as the source filed them. The calls were made as follows: active = hit-call score of the fitted dose curve at least 0.9, where 1 is the maximum; inactive = score below 0.9.
# Experiment: APR_HepG2_MitoMembPot_24hr: Apredica 24-hour HepG2 Assay for Mitochondrial Membrane Potential (AID 2282911)
# Settings: imaging, actives raise or lower the signal
# Description: APR_HepG2_24hr is a cell-based, multiplexed-readout assay that uses HepG2, a human liver cell line, with measurements taken at 24 hours after chemical dosing in a 384-well plate.APR_HepG2_MitoMembPot_24hr is one of 10 assay component(s) measured or calculated from the APR_HepG2_24hr assay. It is designed to make measurements of dye binding, a form of membrane potential reporter, as detected with fluorescence intensity signals by HCS Fluorescent Imaging technology.Data from the assay component APR_HepG2_MitoMembPot_24hr was analyzed into 1 assay endpoint. This assay endpoint, APR_HepG2_MitoMembPot_24hr, was analyzed with bidirectional fitting relative to DMSO as the negative control and baseline of activity. Using a type of membrane potential reporter, gain or loss-of-signal activity can be used to understand changes in the signaling. Furthermore, this assay endpoint can be referred to as a primary readout, because this assay has produced multiple assay endpoints where this one serves a signaling function. To generalize the intended target to other relatable targets, this assay endpoint is annotated to the cell morphology intended target family, where the subfamily is organelle conformation.
# Cells were treated with dimethyl sulfoxide (DMSO) as a solvent control at a final concentration of 0.5% v/v or with compounds in DMSO with a resulting final DMSO concentration of 0.5% v/v. Compound treatment was done at concentrations of 0.39, 0.78, 1.56, 3.12, 6.24, 12.5, 25, 50, 100, and 200 uM in duplicate on each plate. Cells were treated with compounds for 1, 24, or 72 hr. Carbonyl […] m-chloro-phenylhydrazone (CCCP) and taxol were used as positive controls for mitochondrial function and cytoskeletal stability, respectively; DMSO served as the negative control for this experiment. Cells were fixed by the direct addition of 50 uL formaldehyde in Hank's Balanced Salt Solution (HBSS) to a final concentration of 3.7%. After incubation in the fixation medium for 30 min at room temperature (293-298 K), cells were rinsed twice with HBSS and treated with cell permeabilization buffer (16 uL of 0.5% Triton X-100) for 10 min at room temperature (293-298 K) before labeling. For mitochondrial membrane potential and mitochondrial measurements, pre-fixed cells were incubated with 50 uL of MitoTracker Red CMXRos (Invitrogen) at a concentration of 250 nM for 30 min before fixation. In the remaining cases, post-fixed cells were labeled by incubation with a multiplexed mixture of primary antibodies in HBSS for 60 min at room temperature (293-298 K) to detect immunoreactivity of c-Jun (1:500), phospho-histone H3 (1:100), phospho-histone H2A.x (1:200), p53 (1:400), alpha-tubulin (1:200) and Hoechst 33342 (2 ug/mL). Cells were labeled for multiplexed imaging on two separate plates: a) Hoechst 33342, MitoTracker Red, phospho-histone H3, and alpha-tubulin, and b) Hoechst 33342, phospho-histone H2A.x, and c-Jun. A final rinse with HBSS (50 uL) was performed before analysis. The primary and secondary antibodies for the proteins were phospho-histone H3 (rabbit anti-phospho-histone H3 and FITC-donkey anti-rabbit IgG), phospho-histone H2A.x (mouse anti-phospho-histone H2A.x and FITC-donkey anti-mouse IgG), c-Jun (rabbit anti-phospho-c-Jun and Cy3-donkey anti-rabbit IgG), p53 (sheep anti-p53 and Cy5-donkey anti-sheep IgG), alpha-tubulin (mouse anti-alpha-tubulin and Cy5-donkey anti-mouse IgG). These antibodies are available as the CellCiphr HepG2 assay kit (Millipore).Digital images of each well were captured using a Cellomics ArrayScan VTI (Thermo Scientific Cellomics) (0.8 NA objective, 0.63x optical coupler, and XF-93 filter set) at 20x magnification. The images were acquired using the autofocus feature of the ArrayScan instrument, which entails the following steps. First, the camera focuses on channel 1 (Hoechst 33342), where nuclei are identified. Second, a Z offset of 1 um is used for capturing mitochondria (MitoTracker Red). […]
Structure (SMILES),outcome,AC50
CCCCc1ccccc1,inactive,
O=[N+]([O-])c1ccc(Cl)c(Cl)c1,inactive,
O=[N+]([O-])c1ccccc1,inactive,
Nc1ccc2ccccc2c1,,52.5 µM (active)
Nc1cc2c3c(c1)C(c1ccccc1)=N[C@@H](NC(=O)c1cccnc1)C(=O)N3CC2,inactive,
c1ccc2c(c1)Nc1ccccc1S2,,107 µM (active)
O=P(Oc1ccccc1)(Oc1ccccc1)Oc1ccccc1,inactive,
O=P1(N(CCCl)CCCl)NCCCO1 (stereo not given),inactive,
CCCCN(CCCC)SN(C)C(=O)Oc1cccc2c1OC(C)(C)C2,inactive,
CSC(C)(C)C=NO,inactive,
CCCCN(CCCC)N=O,inactive,
ClC(Cl)c1ccccc1,inactive,
CCOP(=S)(Oc1ccc([N+](=O)[O-])cc1)c1ccccc1 (stereo not given),inactive,
CCOc1ccc(C(C)(C)COCc2cccc(Oc3ccccc3)c2)cc1,inactive,
Cc1ccc(O)cc1C,inactive,
c1ccc(OP(Oc2ccccc2)Oc2ccccc2)cc1,inactive,
CCC1(c2ccccc2)C(=O)N=C(O)NC1=O (stereo not given),inactive,
O=C(O)C1C(C(=O)O)C2(Cl)C(Cl)=C(Cl)C1(Cl)C2(Cl)Cl (stereo not given),inactive,
CCOP(=S)(OCC)SCSCC,inactive,
CC(C)(C)OOC(C)(C)C,inactive,

Structure (SMILES),outcome,AC50
CN(C)C(=O)Cl,inactive,
Cc1ccc([N+](=O)[O-])cc1C,inactive,
O=C(O)C(Cl)Cl,inactive,
CCCCCCCc1ccc(O)cc1,inactive,
Cc1ccc(N)cc1N,inactive,
CCNc1nc(Cl)nc(NC(C)(C)C)n1,inactive,
CCCN(CCC)c1c([N+](=O)[O-])cc(C(C)C)cc1[N+](=O)[O-],,55.2 µM (active)
[N-]=[N+]=[N-],inactive,
Nc1ccc(Cl)cc1,inactive,
CCOS(=O)(=O)OCC,inactive,
CC(Cc1ccc(OCC(=O)O)cc1)NCC(O)c1csc(C(F)(F)F)n1 (stereo not given),inactive,
c1cc2c3c(cccc3c1)CC2,inactive,
CCN(CC)c1ccccc1,inactive,
COCCOCCO,inactive,
CC(C)(C)c1ccc(O)cc1,inactive,
CCOC(=O)c1ccccc1C(=O)OCC,inactive,
ClC1=C(Cl)C2(Cl)C3C(Cl)C(Cl)CC3C1(Cl)C2(Cl)Cl (stereo not given),inactive,
ClC(Cl)(Cl)c1ccccc1,inactive,
Cc1cccc(N)c1,inactive,
c1nc[nH]n1,inactive,
